According to PubChem BioAssay (NCI):
Compounds without any hit were thinned out: in the full panel of roughly 83,000, 20% have a hit.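 48-hour exposure, single concentration, 96-well plates; percent growth endpoint where 0 means no net growth. Active: below 10.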 Unmarked numbers belong to inactive results. Activity calls are given as the source filed them.

These compounds were tested on SK-MEL-28 melanoma (assay: NCI-60 one-dose screen, 48 h (100 = growth as untreated, 0 = no growth, -100 = all killed)). Settings: 10 µM unless noted.
Method: Growth inhibition of the SK-MEL-28 human tumor cell line is measured as a screen for anti-cancer activity. Cells are grown in 96 well plates and exposed to the test compound for 48 hours. Compounds are tested at a single concentration, which is 10^-5 M for most compounds. The reported endpoint is percent growth (GI% or GIPRCNT), where numbers from 0 - 100% represent growth inhibition, and numbers from -100% - 0 represent cell death. For example, a value of 40 represents 60% growth inhibition. A value of 0 means no net growth occurred over the course of the experiment. A value of -40 indicates 40% of cells at the beginning of the experiment died by the end of the experiment. A value of -100 means all cells are dead at the end of the experiment.
NCI-60 Human Tumor Cell Lines Screen was performed using the standard one-dose NCI protocol, which is described in more detail at https://dtp.cancer.gov/discovery_development/nci-60/default.htm.
Compounds with GIPRCNT values below 10 were considered active. Activity score was based on GIPRCNT using the following formula: […]
Score is 0 for GIPRCNT values of 100 or above, 50 for GIPRCNT values of 0, and 100 for GIPRCNT values of -100.

SMILES	growth
COc1ccc2oc3c(C)c4c(c(C)c3c2c1)C(=O)N(Cc1ccccc1)C4=O	103%
O=C1c2cccc(NCCN=Cc3cc([N+](=O)[O-])ccc3O)c2C(=O)c2c(NCCN=Cc3cc([N+](=O)[O-])ccc3O)cccc21	102%
COc1ccc(-c2ccc3c(c2)sc2nc(-c4ccc(F)cc4)cn23)cc1	105%
C[C@]12CC[C@@H]3c4cc(OC(F)F)c(O)cc4CC[C@H]3[C@@H]1CC[C@@H]2OS(N)(=O)=O	57.4%
O=c1c2c3c(sc2n2c(-c4cn(-c5ccccc5)nc4-c4ccc(Cl)cc4)nnc2n1Cc1ccccc1)CCCC3	105%
COc1ccc(OC)c2c1[nH]c(=O)c1c3ncccc3cn21	64.3%
N#CC1=C(/N=C/c2ccccc2)Oc2c(ccc3ccccc23)C1c1ccccc1 (stereo not given)	41.5%
Cc1c2c(c(C)c3c1oc1cc(O)ccc13)C(=O)N(CCN1CCCCC1)C2=O	106%
COc1ccc(C2C(c3nn[nH]n3)=C(N)Oc3c2ccc2ccccc32)cc1 (stereo not given)	57.4%
c1csc(-c2c3ccc(=[N+]4CCCCC4)cc-3oc3cc(N4CCCCC4)ccc23)c1	-66.4% (active)
CCN1C(=O)N(CC)C2C1NN=c1s/c(=C\c3cccs3)c(=O)n12 (stereo not given)	58.3%
O=C(Nc1ccccc1Cl)Oc1ccc(-c2ccccc2)cc1	151%
CC(=O)O[C@]1(C(C)=O)CCC2C3C[C@H](C)C4=CC(=O)CC[C@]4(C)C3CC[C@@]21C (stereo not given in full)	108%
COc1cc2ncn3c(=O)c4c5c(sc4nc3c2cc1OC)CCCC5	106%
CN(c1ccccc1)c1ccc2c(c1)OCCC21CC1Nc1cnccc1C(=O)O (stereo not given)	69.1%
COc1cc(Cn2ncc3ccc(NC(=O)c4cc5ccccc5oc4=N)cc32)cc(OC)c1OC	51.3%
O=c1cc(C2NNC(=S)N2)c2ccc3ccccc3c2o1 (stereo not given)	114%
CC(C)CCC[C@@H](C)[C@H]1CC[C@H]2[C@@H](Nc3ccc(O)cc3)CCC[C@]12C	97.9%
CCN(CC)S(=O)(=O)c1cccc(-c2ccc3c(NC(=O)C4CC4)n[nH]c3c2)c1	29.2% [6.25 µM]
COc1ccc2c(c1)O/C(=C/c1ccc(OCC(=O)c3ccccc3)cc1)C2=O	132%

SMILES	growth
Cc1nn(-c2ccccc2)c(Cl)c1/C=C(/NC(=O)c1ccccc1)c1nc2ccccc2[nH]1	83.6%
O=C(c1ccccc1)c1c(/C=C/c2ccc(Cl)cc2)nc2ccccc2c1/C=C/c1cccs1	102%
CCOC(CN=Cc1cc(C)c2[nH]c3ccccc3c2c1C)OCC	103%
O=C1NC(=Nc2ccc(Cl)cc2)S/C1=C\c1cn(-c2ccccc2)nc1-c1ccccc1	97.8%
Clc1ccc(-c2c3ccc(=[N+]4CCCCC4)cc-3oc3cc(N4CCCCC4)ccc23)cc1	-91.4% (active)
CCCCCCCOc1c(OC)cc(C2CC(=O)Nc3c2c(C)nn3-c2nc3ccccc3[nH]2)cc1OC (stereo not given)	-9.72% (active)
COC(=O)c1c2c(c(C)[n+]([O-])c1C)C(=O)C(NCc1ccc(F)c(Cl)c1)=CC2=O	57.9%
CCN1CCN(c2nc(C)cc(NCc3cc(Nc4ccnc5cc(Cl)ccc45)ccc3F)n2)CC1	-80.3% (active)
Cc1ccc(C(=O)CSc2nc(-c3ccc(Br)cc3)c(C#N)c(=O)[nH]2)cc1	101%
Cc1c(O)cc(-c2cnc(N/N=C\c3ccc(Cl)cc3)s2)c(O)c1C	94.4%
O=Cc1ccc(O)c2ncccc12	38.6%
CCCCCCCCCCCCCCCCCC1=NCCN1CCOC1=C(Cl)C(=O)c2ccccc2C1=O	92.1%
COC(=O)CCC1=C(C)C2=NC1=CC1=NC(=CC3=NC(=Cc4[nH]c(/c(=C(/C)O)c4C)=C2)C(C(C)=O)=C3C)C(C)=C1CCC(=O)OC	115%
Cc1cc(N2CCCC2)nc(NCc2cc(Nc3ccnc4cc(Cl)ccc34)ccc2F)n1	-71.4% (active)
S=C(Cc1ccc2c(c1)CCCC2)N1CCOCC1	102%
NC(N)=NN=C(c1ccccc1)c1ccccc1	43.1%
COc1cc(/C=C/C(=O)c2ccc(Nc3nc(Nc4ccc(F)cc4)nc(Nc4ccc(Cl)cc4)n3)cc2)cc(OC)c1OC	-32.9% (active)
COc1cc(N=Nc2ccc(N)cc2)c(OC)cc1N=Nc1ccccc1.[Cl][Zn][Cl]	109%
CCc1ccccc1-n1c(-c2ccc(Cl)cc2)cc(-c2ccc(OC)cc2)c(C#N)c1=O	109%
COc1ccc(-c2nc3c(N)c(CO)c(C)nc3o2)cc1	106%
